According to the supplement of paper PMC11060735:
Values joined by “and” are separate entries in the source; they are usually repeats but may differ in a detail not shown here. Identical values can stand only once. Counter-ions that a name gives are not always drawn. About 50 (3%) of roughly 1,800 compounds showed activity. Only a selection was taken, and actives are over-represented in it overall.

System: mouse p16Ink4a+/- lung fibroblasts (INKBRITE, bleomycin-injured)
Assay: percentage of GFP+ (p16Ink4a+) fibroblasts among all cells in well; higher = less depletion of p16Ink4a+ cells, active = 20 or less
Conditions: 1 µM; 3 days

SMILES	percentage of GFP+
COc1cc(Nc2nc3ccccc3nc2NS(=O)(=O)c2ccc(NC(=O)c3ccc(C)c(OC)c3)cc2)cc(OC)c1	37.4% (inactive)
CCC(CC)CC1(C(=O)Nc2ccccc2SC(=O)C(C)C)CCCCC1 [Dalcetrapib]	37.6% (inactive)
O=C(c1ccccc1)c1ccc2n1CCC2C(=O)O (configuration not stated) [Ketorolac]	38.6% (inactive)
COc1cc2nccc(Oc3ccc(NC(=O)C4(C(=O)Nc5ccc(F)cc5)CC4)cc3)c2cc1OC [Cabozantinib]	29.6% (inactive)
COc1cccc2c1C(=O)c1c(O)c3c(c(O)c1C2=O)C[C@@](O)(C(C)=O)C[C@@H]3O[C@H]1C[C@H](N)[C@H](O)[C@H](C)O1 [Daunorubicin]	24.3% (inactive)
CC(=O)NC[C@H]1CN(c2ccc(N3CCOCC3)c(F)c2)C(=O)O1 [Linezolid]	52.5% (inactive)
CN(C)Cc1ccc(S(=O)(=O)n2ccc(/C=C/C(=O)NO)c2)cc1 [Resminostat]	37.1% (inactive)
COc1cc2nc(N3CCN(C(=O)C4COc5ccccc5O4)CC3)nc(N)c2cc1OC (configuration not stated) [Doxazosin]	44.1% (inactive)
O=C(O)CCCc1c[nH]c2ccccc12 [3-Indolebutyric Acid]	48.2% (inactive)
Cc1[nH]c2ccccc2c1CCNC(=O)c1cccs1 [N-[2-(2-methyl-1H-indol-3-yl)ethyl]thiophene-2-carboxamide]	39.3% (inactive)
CCC(=O)N1CCN(c2ccc(-n3c(=O)ccc4cnc5ccc(-c6cnc7ccccc7c6)cc5c43)cc2C(F)(F)F)CC1 [Torin 1]	46% (inactive)
CCOc1nc2cccc(C(=O)OC(C)OC(=O)OC3CCCCC3)c2n1Cc1ccc(-c2ccccc2-c2nn[nH]n2)cc1 (configuration not stated) [Candesartan Cilextil]	44.8% (inactive)
CC(C)c1c(C(=O)Nc2ccccc2)c(-c2ccccc2)c(-c2ccc(F)cc2)n1CC[C@@H](O)C[C@@H](O)CC(=O)O [Atorvastatin]	41.6% (inactive)
Cc1ccc(NC(=O)c2ccc(CN3CCN(C)CC3)cc2)cc1Nc1nccc(-c2cccnc2)n1 [Imatinib, Imatinib Mesylate]	32.5% (inactive) and 39% (inactive)
COc1cc([C@@H]2c3cc4c(cc3[C@@H](O[C@@H]3O[C@@H]5CO[C@@H](c6cccs6)O[C@H]5[C@H](O)[C@H]3O)[C@H]3COC(=O)[C@H]23)OCO4)cc(OC)c1O [Teniposide]	21.1% (inactive)
O=S(=O)(c1cccc2cnccc12)N1CCCNCC1 [Fasudil Hydrochloride]	48.7% (inactive)
CC(C)Cc1ccc(C(C)C(=O)O)cc1 (racemic)	48.8% (inactive)
O=C(Nc1cc(C(F)(F)F)cc(C(F)(F)F)c1)c1cc(Cl)ccc1O	42.4% (inactive)
C=CCNC(N)=S [Allylthiourea]	35% (inactive)
CC[C@@H](C)Nc1cc(C(=O)NC2CC3CCC(C2)N3c2ccc(C(=O)C3CC3)cn2)c(C)cc1C(N)=O (some centres not stated)	5.49% (active)
O=C(Nc1ccccc1Br)N[C@@H]1CCN(c2ccc(C(F)(F)F)cn2)C1	39.1% (inactive)

SMILES	percentage of GFP+
C[C@@H](NCCCc1cccc(C(F)(F)F)c1)c1cccc2ccccc12 [Cinacalcet]	33.2% (inactive)
O=C(NC1CCOCC1)c1ccc(-c2cc(-c3c[nH]nc3-c3ccccn3)ccn2)cc1	40.4% (inactive)
O=C(/C=C\n1cnc(-c2cc(C(F)(F)F)cc(C(F)(F)F)c2)n1)NNc1cnccn1 [Selinexor (KPT-330)]	14.7% (active)
Cc1ccc(C(=O)Nc2ccc(CN3CCN(C)CC3)c(C(F)(F)F)c2)cc1C#Cc1cnc2cccnn12 [Ponatinib]	31.2% (inactive)
COc1cc(/C=C/C(=O)/C=C(O)/C=C/c2ccc(O)c(OC)c2)ccc1O	38.1% (inactive)
CCCC(C)NC(=O)c1ccc(Cl)c(Cl)c1 (configuration not stated)	45.8% (inactive)
Cc1nc2n(c(=O)c1CCN1CCC(c3noc4cc(F)ccc34)CC1)CCCC2 [Risperidone]	42.6% (inactive)
COc1ccc(-c2ccc3c(N4CCOCC4)nc(N4C[C@@H](C)O[C@@H](C)C4)nc3n2)cc1CO	23.7% (inactive)
CC[C@H](/C=C/[C@@H](C)[C@@H]1CC[C@H]2[C@@H]3CC=C4C[C@@H](O)CC[C@]4(C)[C@@H]3CC[C@@]21C)C(C)C [Stigmasterol]	44.8% (inactive)
N#CC[C@H](C1CCCC1)n1cc(-c2ncnc3[nH]ccc23)cn1 [Ruxolitinib]	44.6% (inactive)
CC(C)(C)c1cnc(CSc2cnc(NC(=O)C3CCNCC3)s2)o1	28.7% (inactive)
CC(=O)[C@]1(O)Cc2c(O)c3c(c(O)c2[C@@H](O[C@H]2C[C@H](N)[C@H](O)[C@H](C)O2)C1)C(=O)c1ccccc1C3=O [Idarubicin, Idarubicin Hydrochloride]	19.9% (active)
CC(C)c1cc(-c2nnc(O)n2-c2ccc3c(ccn3C)c2)c(O)cc1O [Ganetespib]	4.48% (active)
CN(NC(=O)CC(=O)NN(C)C(=S)c1ccccc1)C(=S)c1ccccc1 [Elesclomol]	12% (active)
Clc1cccc(Cl)c1NC1=NCCN1 [Clonidine]	51.5% (inactive)
O=C(c1ccc(OCCN2CCCCC2)cc1)c1c(-c2ccc(O)cc2)sc2cc(O)ccc12 [Raloxifene]	16.8% (active)
COc1cccc2c1C(=O)c1c(O)c3c(c(O)c1C2=O)C[C@@](O)(C(=O)CO)C[C@@H]3O[C@H]1C[C@H](N)[C@H](O)[C@H](C)O1 [Doxorubicin]	25.2% (inactive)
CN1CCN(C2=Nc3ccccc3Oc3ccc(Cl)cc32)CC1 [Loxapine]	51.2% (inactive)
CC(=O)O/N=C1/C(=O)N(Cc2cc(Cl)ccc2Cl)c2ccc(Cl)cc21	51.6% (inactive)
O=C(O)C[C@H](O)C[C@H](O)/C=C/c1c(C2CC2)nc2ccccc2c1-c1ccc(F)cc1 [Pitavastatin Calcium]	22.1% (inactive)
CC[C@]1(O)C[C@@H]2CN(CCc3c([nH]c4ccccc34)[C@@](C(=O)OC)(c3cc4c(cc3OC)N(C)[C@@H]3C45CCN4CC=C[C@](CC)([C@H]45)[C@@H](OC(C)=O)[C@]3(O)C(=O)OC)C2)C1 (some centres not stated) [Vinblastine]	24.8% (inactive)

SMILES	percentage of GFP+
CC(/C=C/C(=O)NO)=C\[C@@H](C)C(=O)c1ccc(N(C)C)cc1 [Trichostatin A]	10.8% (active)
Nc1nc(O)c2ncn(COCCO)c2n1 [Aciclovir]	45.4% (inactive)
CN(Cc1ccc(C(C)(C)C)cc1)Cc1cccc2ccccc12 [Butenafine]	51.2% (inactive)
CN1c2cc(O)c(N=NC(N)=O)cc2CC1S(=O)(=O)O (configuration not stated) [Carbazochrome sodium sulfonate]	43% (inactive)
CCNC(=O)c1noc(-c2cc(C(C)C)c(O)cc2O)c1-c1ccc(CN2CCOCC2)cc1 [Luminespib (NVP-AUY922)]	6.33% (active)
CC/C(=C(\c1ccccc1)c1ccc(OCCN(C)C)cc1)c1ccccc1 [Tamoxifen]	34.9% (inactive)
C[C@]12CC[C@@H]3c4ccc(O)cc4CC[C@H]3[C@@H]1C[C@@H](O)[C@@H]2O [Estriol]	49.2% (inactive)
COC(=O)[C@H](Cc1ccccc1)NC(=O)[C@@H](N)CC(=O)O [Aspartame]	44.2% (inactive)
Cn1cc(/C=C/C(=O)c2cccc(F)c2)cc1/C=C/C(=O)NO	54% (inactive)
CN1CC[C@H](c2c(O)cc(O)c3c(=O)cc(-c4ccccc4Cl)oc23)[C@H](O)C1 [Flavopiridol]	4.28% (active)
CC(=O)O[C@H]1C[C@@H]2CC[C@@H]3[C@H](CC[C@@]4(C)[C@H]3C[C@H]([N+]3(C)CCCCC3)[C@@H]4OC(C)=O)[C@@]2(C)C[C@@H]1N1CCCCC1 [Vecuronium]	47% (inactive)
c1coc(CNc2ncnc3[nH]cnc23)c1 [Kinetin]	41.6% (inactive)
OC[C@H]1O[C@@H](n2cnc3c(O)ncnc32)[C@H](O)[C@@H]1O [Inosine]	47.7% (inactive)
CCC(=O)Nc1cccc(Oc2nc(Nc3ccc(N4CCN(C)CC4)cc3OC)ncc2Cl)c1	42.3% (inactive)
O=C(Cc1ccc(-c2ccc(OCCN3CCOCC3)cc2)cn1)NCc1ccccc1	30.9% (inactive)
CCCCCOC(=O)Nc1nc(=O)n([C@@H]2O[C@H](C)[C@@H](O)[C@H]2O)cc1F [Capecitabine]	40.5% (inactive)
C#Cc1cccc(Nc2ncnc3cc(OCCOC)c(OCCOC)cc23)c1 [Erlotinib]	7.35% (active)
CC(C)C[C@H](NC(=O)[C@H](CCc1ccccc1)NC(=O)CN1CCOCC1)C(=O)N[C@@H](Cc1ccccc1)C(=O)N[C@@H](CC(C)C)C(=O)[C@@]1(C)CO1 [Carfilzomib]	4.67% (active)
C/C(=N\NC(=S)N1CCC1)c1ccccn1	6.13% (active)
CNC(=O)[C@H](Cc1ccccc1)NC(=O)[C@H](CC(C)C)[C@H](CSc1cccs1)C(=O)NO [Batimastat]	41.9% (inactive)
